Only some compounds are listed: those with a hit (about 1.8% of all), similar ones and a draw of the others.
Beta cell apopt: blocks beta cell apoptosis | INS-1E cytokine-induced death, ATP luminescence, 48 h; percent of positive-control rescue, neutral wells zero | 0.8% of 300,000 active | AID 435005 | protection from apoptosis, % (no concentration beside the values);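 active = Every replicate reaches about 75%, or at least half do and their mean reaches it too, limit read from the data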;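 also: 0% = cytokine-treated negative control wells and 100% = positive control rescue; higher means more ATP so stronger rescue from cytokine killing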
697 NFkB inh: lowers PMA/ionomycin-induced NF-kB signal in 697 B cells; 697 B-cell NF-kB luciferase reporter, 16 h; inhibition, % at 4 µM; 0.33% of 330,000 active; AID 435022; in the data active = inhibition above about 35%
Gli-Sufu block: blocks Gli-Sufu signaling in a luciferase reporter; inhibition, % at 5 µM; AID 588413; Sufu-KO-LIGHT fibroblasts, Gli luciferase reporter luminescence; 0.74% of 340,000 active;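 active = inhibition above about 55%, limit read from the data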;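 also: 0% = DMSO-treated cells and 100% = wells with medium but no cells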
Jurkat NFkB inh: inhibitors of the PMA/ionomycin-induced NF-kB reporter in Jurkat cells; 0.53% of 330,000 active; inhibition, % at 4 µM; PMA/ionomycin-induced NF-kB luciferase reporter, luminescence; AID 435003; in the data active = inhibition above about 50%
* = called active by the depositor; x = no result given.

SMILES	Beta cell apopt	697 NFkB inh	Gli-Sufu block	Jurkat NFkB inh
COc1ccc2cc1Oc1ccc(cc1)C[C@H]1c3c(cc(OC)c4c3Oc3c(ccc5c3[C@H](C2)N(C)CC5)O4)CCN1C	122*	8	14	8
Cc1cc(C)nc(SCC(=O)NC2=NN=C(c3ccc(Br)cc3)CS2)n1	113*	32	1	14
CC(C)n1cc(/C=C/c2cc[n+](C)cc2)c2ccccc21	x	-18	71*	20
O=C(CN1CCOCC1)N/N=C/c1ccco1	x	14	2	10
CCOc1ccc(N(C)S(=O)(=O)c2ccc(C)c(C(=O)OCC(=O)c3c[nH]c4ccccc34)c2)cc1	75*	-29	33	0
CCCS(=O)(=O)Nc1ccc(Nc2c3ccccc3nc3ccccc23)c(OC)c1	x	x	79*	x
COc1cccc(/C=N/NC(=O)C[n+]2ccccc2)c1O	-3	11	-9	6
CC(Oc1ccc(Cl)cc1Cl)c1nc(-c2ccc(NC(=O)c3cccnc3)cc2)no1 (configuration not stated)	101*	17	21	18
CCn1cc(/C=C/c2cc[n+](C)cc2)c2ccccc21	85*	x	58*	x
C=CC(C)(C)c1c(O)c(CC=C(C)C)c(O)c2c(=O)c3ccc(O)c(O)c3oc12	107*	-11	38	-4
COc1ccccc1C(=O)NNC(=S)NC(=O)c1ccco1	84*	4	13	7
[O-][N+]1=c2ccc(Nc3ccccc3)cc2=NC12CCCCC2	107*	x	10	x
Cc1ccsc1C(=O)NCc1ccc(Cl)cc1	x	2	7	9
O=S(=O)(/C(=C/c1ccc(C(F)(F)F)cc1)c1nc2ccccc2[nH]1)c1ccccc1	100*	x	-18	x
CCN1/C(=C/c2ccc3cc(C)ccc3[n+]2C)Sc2ccc3sccc3c21	x	x	86*	x
CCN(CC)C(=O)c1n[nH]c(=O)c2ccccc12	-1	13	7	1
NC(=S)n1[nH]c(-c2ccc([N+](=O)[O-])cc2)c(N=Nc2cccc(Cl)c2)c1=O	x	8	62*	4
CCN(CC)c1ccc(/C=N/NC(=S)NCc2ccccc2)c(O)c1	83*	-4	19	8
COc1ccc(NC(=O)c2cccc(S(=O)(=O)N3CCN(c4ccccc4)CC3)c2)c(OC)c1	2	-4	-4	0
CC(C)(C)C1CCC(OC(=O)C[N+]2(C)CCCC2)CC1 (configuration not stated)	3	-3	25	-5
CC(=O)CSc1ccc(-c2nc3ccccc3[nH]2)cn1	79*	-158	-102	-119
Cc1cc(Cl)c2oc(C(=O)NCCC3CCCCO3)c(C)c2c1 (configuration not stated)	6	-50	-10	-59
CN(C(=O)c1ccccc1)c1ccccc1C(=O)NCCc1ccccc1	x	-12	-1	-5
Cc1nc2ccccc2nc(C)c1=NOCc1ccc(C#N)cc1	x	-14	-7	10
C=CCn1c(C)c(/C=C/c2cc[n+](C)cc2)c2ccccc21	97*	-3	45	26
SMILES	Beta cell apopt	697 NFkB inh	Gli-Sufu block	Jurkat NFkB inh
Oc1ccccc1N=N/C(=N/Nc1ccccc1O)c1ccccc1	1	8	1	-10
CC(C)Oc1cccc(C(=O)C2CCCN(Cc3cnn(C(C)C)c3)C2)c1 (configuration not stated)	x	6	38	8
O=C(N/N=C/c1cnc(N2CCCCC2)s1)c1ccc(C(F)(F)F)cc1	104*	-1	-15	-3
O=C(N/N=C/c1cccnc1)c1ccc(NC(=O)C(c2ccccc2)c2ccccc2)cc1	110*	19	19	-15
COc1ccc(C(=O)NN/C(C)=C/C(=O)C(F)(F)C(F)(F)C(F)(F)F)cc1	79*	14	-18	11
COc1cccc(C2=NOC(C(=O)NCc3ccc(F)cc3)C2)c1 (configuration not stated)	-4	-9	-16	-4
O=C(O)c1sccc1S(=O)(=O)N1CCN(c2ccc(C(F)(F)F)cn2)CC1	6	-30	5	-6
COc1cc(OC)c(C(=O)C=Cc2ccc(OC)c(OC)c2)c(OC)c1	x	x	12	x
CCn1c2ccccc2c2cc(NC(=O)COc3ccccc3OC)ccc21	-7	-17	5	48
CCN1CCN(c2c(Cl)cccc2NC(=O)c2ccc([N+](=O)[O-])o2)CC1	103*	-17	x	40
O=C(C1=C[C@@H](c2ccc(C(F)(F)F)cc2)C[C@@H](OCCCCO)O1)N1CCN(Cc2ccccc2)CC1	116*	-1	10	0
CCOc1ccc(/C(C)=N/N2C(=O)C(CC(=O)Nc3ccc(OC)cc3[N+](=O)[O-])SC2=Nc2cccc(C)c2C)cc1 (configuration not stated)	10	-39	-22	-10
O=[N+]([O-])c1cc(Cl)c2cccnc2c1O	-14	8	1	-2
Cc1[nH]c2ccc3ncccc3c2c1C	-2	-28	1	-1
CC(Cl)C(=O)Nc1cc(C(C)(C)C)nn1-c1ccccc1 (configuration not stated)	x	19	-1	7
CC(=O)OC[C@]12CC[C@H]3[C@@](C)(CC[C@H]4C(C)(C)CCC[C@]34C)[C@@H]1C[C@@H](C1=CC(=O)O[C@@H]1OC(C)=O)O2	92*	-63	x	10
CCOC(=O)C1=C(C)NC(SCC(=O)O)=C(C#N)C1c1ccco1 (configuration not stated)	0	1	10	10
CCC(=O)Nc1cc(SCCO)cc([N+](=O)[O-])c1	-4	3	-11	2
CSc1nnc([C@@H]2CCCN2C(=O)OC(C)(C)C)o1	0	17	-2	2
CN1/C(=C\C(=O)C[n+]2cccc(Br)c2)C(C)(C)c2ccccc21	100*	22	-1	42
COc1cccc(/C=N/NC(=O)CN2CC(c3ccccc3)CC2=O)c1O (configuration not stated)	77*	-1	-9	16
O=C(O)c1ccc(N/N=C/c2ccncc2)cc1	-1	-43	-4	-9
N#C/C(=N/Nc1ccc(OC(F)(F)F)cc1)C(N)=S	88*	-61	61*	-39
Cc1cnc(C=NNC(N)=S)c2cccc(N)c12	x	x	17	x
O=c1c2ccccc2cnn1-c1nc2ccccc2[nH]1	x	x	81*	x
SMILES	Beta cell apopt	697 NFkB inh	Gli-Sufu block	Jurkat NFkB inh
COc1ccc(/C=C2\COc3ccccc3C2=O)c(OC)c1	4	-67	-11	7
CC(C)(C)c1nnc(N/N=C/c2cc(Br)ccc2O)n(N)c1=O	95*	x	55	x
O=C(Nc1ncnc2c1C(c1ccccc1)c1c(ccc3ccccc13)O2)c1ccccc1 (configuration not stated)	82*	3	27	32
COc1ccc(-c2nc3ccccc3n2Cc2ccc(C)cc2)cc1	4	-13	12	-44
O=C(COC(=O)c1cc(-c2cccnc2)nc2ccccc12)Nc1ccc(F)cc1F	-7	4	-1	8
COc1ccccc1-n1cnnc1SCC(=O)NC1CCCC1	-6	14	-2	4
Cc1sc2ncnc(N/N=C/c3ccc(O)cc3)c2c1C	0	-58	24	-11
Cn1ccc(C(=O)N/N=C/c2ccncc2)n1	x	5	-10	-3

Assay outcomes deposited in PubChem BioAssay by several laboratories.
